Sampled rows, rich in hits. Any-hit rate of the full collection: about 19%.
IL1B secr inh: blocks inflammasome-driven IL-1 beta release; AID 743279; activity change, % at 57.5 µM; THP-1 LPS/ATP IL-1B secretion, AlphaLISA, 16 h; active compounds read low; actives 4.7% (n = 360,000); in the data active means activity change below about -50%; inconclusive means mostly about -30% to -49%
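THP-1 cells pretreated 1 hr with compounds (up to 57.5 uM final), then stimulated with LPS (250 ng/mL final) plus ATP (1.25 mM final); secreted IL-1B measured by AlphaLISA after 16 hr, decreased signal indicating inhibition.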
DT40 TDP1 no CPT: qHTS for Inhibitors of human tyrosyl-DNA phosphodiesterase 1 (TDP1): qHTS in cells in absence of CPT; DT40 Tdp1-/- hTDP1 cells, no CPT, ATP luminescence, 48 h; actives 15% (n = 420,000); Potency, µM (doses to about 46.2 µM), inactives show at the top dose activity change, negative = growth inhibition, usual class: inhibitors; further: potency means the concentration at half of the fitted maximal effect; nearly all actives have a fitted effect of over 55% in size
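No-CPT arm: Tdp1-/-;hTDP1 DT40 cells (400/well) plus compounds, incubated ≥48 hr at 37 °C. Readout CellTiter-Glo luminescence.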
HT1080NT lethal: kills 2HG-producing HT-1080-NT fibrosarcoma cells; HT-1080-NT fibrosarcoma viability, CellTiter-Glo ATP luminescence, 48 h; AID 686970; Potency, µM (highest dose often 46.1 µM), for the others: at the top dose activity, negative = less viability, actives largely listed as cytotoxic; actives 1.6% (n = 360,000);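 further: NT is the 2HG producing partner of a matched IDH1 knockdown line; potency means the concentration at half of the fitted maximal effect; 0% = DMSO-treated cells and -100% = media-only wells without cells; nearly all actives have a fitted effect of over 55% in size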
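A 48-hour cytotoxicity screen used HT-1080-NT cells plated 2 hours before compound delivery. ATP-based CellTiter-Glo luminescence measured viability, normalized to DMSO and no-cell controls.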
TDP1 cell CPT: DT40-hTDP1 cell growth loss with CPT | chicken DT40 Tdp1-/-;hTDP1 cells + 20 nM CPT, ATP luminescence, 48 h | Potency, µM (highest dose often 46.2 µM), for inactives: at the top dose activity change, negative = growth inhibition, usual class: inhibitors | actives 12% (n = 420,000) | AID 686979; further: potency means the concentration at half of the fitted maximal effect; nearly all actives have a fitted effect of over 55% in size
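Cell growth measured by CellTiter-Glo luminescence after a minimum 48 h, 37 C compound exposure with 20 nM CPT in Tdp1-knockout DT40 cells stably expressing hTDP1, seeded 400/well; qHTS titration format.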
HT1080 IDH1KD tx: toxicity to HT-1080 IDH1 knockdown cells (counter line). actives 2% (n = 360,000). HT-1080 IDH1 knockdown viability, ATP luminescence, 48 h. AID 686971. Potency, µM (highest dose often 46.1 µM), inactives show top-dose activity, negative = toxicity, actives largely listed as cytotoxic;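 further: potency means the concentration at half of the fitted maximal effect; 0% = DMSO wells and -100% = cell-free medium wells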
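In this qHTS, HT-1080 cells depleted of IDH1 are exposed for 48 h at 37 °C to compound titrations. Toxicity is scored from CellTiter-Glo luminescence, with DMSO as full viability and medium alone as none.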
Active calls of the source: *; ? = inconclusive; · = no result shown. Unless noted, the call rests on the fitted dose curve; in most records, active means well fitted curve in the direction sought with a large enough effect; inconclusive means small, poorly fitted or top-dose-only effect, or another doubt; inactive means no such curve, though single readings can be large; an effect the other way counts as inactive or inconclusive. Unless noted, on the % scale 0 is the no-effect control and ±100 the full control effect.

SMILES	IL1B secr inh	DT40 TDP1 no CPT	HT1080NT lethal	TDP1 cell CPT	HT1080 IDH1KD tx
CC(=O)Nc1ccc(CN(C)c2c(C)nc3ccc(C(=O)N(C)Cc4ccccc4)cn23)cc1	0	16µM*	0%	?	0%
COc1cccc(OC)c1OCCCCc1c(C)n[nH]c1C	2	?	1%	26µM*	-3%
CNc1nc(N)c(C(=O)Nc2cc(C)on2)s1	-1	?	?	?	8%
O=C1C2C(C(=O)N1c1ccncc1)C1C=CC2C12CC2 (configuration not stated)	25	-19%	13%	?	7%
NC(=O)c1cccc(S(=O)(=O)N2CCCCC2)c1	20	1%	6%	-26%	-9%
C#CC[N+](CC)(CC)CC#Cc1cccc(Cl)c1	-4	?	-8%	?	-15%
O=C(Cn1ncc2c3ccccc3n(Cc3ccccc3F)c2c1=O)NCc1ccccc1Cl	·	18µM*	·	21µM*	·
CCC(C(=O)NC1CCCCC1)N(Cc1cccs1)C(=O)CCC(=O)Nc1cc(C)on1 (configuration not stated)	10	?	-2%	?	-12%
COc1cccc(S(=O)(=O)NCc2ccc(C(=O)N3CCN(c4ccccc4)CC3)cc2)c1	-14	16µM*	-9%	16µM*	-10%
Cn1cnc([N+](=O)[O-])c1S(=O)(=O)Oc1cccc2ccccc12	-102*	1µM*	1.2µM*	1.3µM*	2.6µM*
CC(C)(C)c1ccc(C(=O)NCC(=O)O)cc1	0	-1%	11%	13%	6%
COC(=O)c1cc(Sc2cccc(Cl)c2Cl)ccn1	-23	-50%	-5%	?	?
Cc1cc(NC(=S)N(CCN2CCCCC2)Cc2ccco2)ccc1Cl	-97*	?	-23%	?	-18%
CC1(C(=O)NS(=O)(=O)c2cccc(OC(F)F)c2)CCN1C(=O)C/C=C/c1ccccc1 (configuration not stated)	20	-13%	-2%	-21%	-3%
Cc1cc(C(=O)COc2ccc(C#N)cc2)c(C)n1C1CC1	-17	18µM*	-6%	?	4%
COc1cc(NC(=O)Cn2ncc3c(=O)oc4ccccc4c32)cc(OC)c1OC	·	-8%	·	-3%	·
CC(=O)Nc1ccc(C(=O)COC(=O)CCc2ccccc2)c(F)c1	10	16%	8%	9%	9%
CCCCN(CC)CCCNC(=O)Cn1ncc2c3ccccc3n(Cc3ccccc3F)c2c1=O	·	12µM*	·	13µM*	·
COc1ccc(CN2CCC(C)(Oc3ccc(C(C)=O)cc3)C2)c2ccccc12 (configuration not stated)	0	?	?	?	?
COc1cc(OC)cc(-c2nnc(SCc3ccc(C(=O)O)cc3)o2)c1	-15	-2%	0%	6%	-12%
NS(=O)(=O)c1ccc(NNC(=O)c2ccc(Br)o2)c([N+](=O)[O-])c1	?	?	-5%	?	-9%
CCOC(=O)c1c(C)oc2ccc(O)c(CN(C)C)c12	-23	?	-1%	-20%	-1%
Cc1cccc(CN2CCSc3sccc3C2=O)c1	-5	-30%	-14%	3%	-15%
Cc1cc(Oc2nc3ccccn3c(=O)c2/C=C(\C#N)C(=O)NC2CCS(=O)(=O)C2)ccc1Cl (configuration not stated)	-11	16µM*	?	-25%	?
C[C@@H]1CCC(=O)N(CC[C@H](Oc2ccccc2)c2ccccc2)CC1	-4	13µM*	13%	?	0%
SMILES	IL1B secr inh	DT40 TDP1 no CPT	HT1080NT lethal	TDP1 cell CPT	HT1080 IDH1KD tx
Cc1ccc(NC(=O)c2cc3ccccc3o2)cc1Cl	-52*	?	-12%	?	-17%
CCc1nc(N2CCOCC2)c(C#N)c2c1CCCC2	-13	-16%	-5%	-14%	-5%
C[C@H]1NC(=O)[C@@]2(C)[C@@H](c3ccccc3)[C@H]3COc4ccccc4[C@@H]3N2C1=O	-6	-3%	0%	5%	-15%
Cc1cccc(N2N=C(C(=O)Nc3nc(C)cs3)CCC2=O)c1	-6	-11%	-2%	-3%	-4%
CC(C)=CCCC1(C)C=Cc2c(c(C)cc3c2[nH]c2cc(O)ccc23)O1 (configuration not stated)	-74*	16µM*	?	?	?
COCCN1C(=O)COc2ccccc2C1C(=O)NC1CCCC1 (configuration not stated)	10	-5%	-1%	2%	?
Cc1ccsc1C(=O)N1CCC(N2CCC(C(=O)NCC3CCCO3)CC2)CC1 (configuration not stated)	2	12%	4%	4%	7%
CC(C)=NNc1nc(-c2ccc(N3C(=O)CCC3=O)cc2)cs1	·	?	-4%	5%	-17%
COc1ccc(Cl)cc1NC(=S)Nc1ccccc1C	-10	23µM*	15%	?	-1%
CCOc1cc(CNCc2ccncc2)cc(Br)c1OCc1ccccc1F	-13	?	?	?	?
CCCN(CCC)S(=O)(=O)c1ccc(C(=O)Nc2nnc(-c3cccc(OC)c3)o2)cc1	44	5.2µM*	?	5.8µM*	?
O=C(c1ccncc1)N1N=C(C2CC2)CC1(O)C(F)(F)F (configuration not stated)	5	5.2µM*	3%	3.7µM*	12%
C[n+]1c(/C=C/c2ccc(F)cc2)ccc2ccccc21	·	2.5µM*	·	3.5µM*	·
CCCCCCCC(=O)NNC(=O)Cc1ccccc1	4	-2%	3%	-19%	-9%
CCOC(=O)/C(=N\Nc1ccc(C(C)=O)cc1)c1csc(Nc2ccccc2)n1	3	10µM*	16µM*	?	16µM*
CCOc1cc(/C=C\[N+](=O)[O-])ccc1OCC(=O)Nc1ccccc1C	-21	0.58µM*	2.9µM*	0.92µM*	6.5µM*

Assay outcomes from PubChem.
